Among all 5,500 compounds or so, about 2,000 (36%) were called active. Inconclusive results (about 18%) are left out. No stated cut-off is given here; in the data, active means normalized growth mostly below about 0.91 (no sharp cut-off); inconclusive means no clear call, values can overlap the other calls; inactive means mostly above about 0.92. The list shows a part of the results.
Test: chemical genetic growth profiling, strain panel (AID 1159580);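 further: tested at 20 µM; growth read once vehicle control cultures reached saturation at 30 °C; 1 = growth at the plate median or of vehicle wells; lower values mean less growth of the strain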
Settings: growth OD
[1] = S. cerevisiae deletion strains, locus YDR150W, strain NUM1, hits give low values
[2] = S. cerevisiae deletion strains, locus YPL055C, strain LGE1, hits give low values
[3] = S. cerevisiae deletion strains, locus YPL241C, strain CIN2, hits give low values

Measured: normalized growth

CSC(N)=NCCC[C@H](N)C(=O)O
inactive: S. cerevisiae deletion strains, locus YAL040C, strain CLN3, hits give low values 1.1 | S. cerevisiae deletion strains, locus YCL061C, strain MRC1 (second series), hits give low values 1.01 | [1] 1.02 | S. cerevisiae deletion strains, locus YDR363W, strain ESC2, hits give low values 0.997 | S. cerevisiae deletion strains, locus YER002W, strain NOP16, hits give low values 1.02 | S. cerevisiae deletion strains, locus YMR307W, strain GAS1, hits give low values 1 | S. cerevisiae deletion strains, locus YNL175C, strain NOP13, hits give low values 1.01 | S. cerevisiae deletion strains, locus YNL197C, strain WHI3, hits give low values 1 | S. cerevisiae deletion strains, locus YNL224C, strain SQS1, hits give low values 1 | S. cerevisiae deletion strains, locus YOR083W, strain WHI5 (second series), hits give low values 1 | [2] 1 | [3] 1.01

COc1ccc(OC)c(S(=O)(=O)N2CCc3cc(OC)c(OC)cc3C2C)c1 (stereo unspecified)
inactive: S. cerevisiae deletion strains, locus YAL013W, strain DEP1, hits give low values 1 | S. cerevisiae deletion strains, locus YBR229C, strain ROT2, hits give low values 0.998 | S. cerevisiae deletion strains, locus YCL061C, strain MRC1, hits give low values 0.994 | S. cerevisiae deletion strains, locus YDL101C, strain DUN1, hits give low values 0.972 | S. cerevisiae deletion strains, locus YDL134C, strain PPH21, hits give low values 0.992 | [1] 0.909 | S. cerevisiae deletion strains, locus YEL061C, strain CIN8, hits give low values 0.998 | S. cerevisiae deletion strains, locus YGR078C, strain PAC10, hits give low values 0.99 | S. cerevisiae deletion strains, locus YHR030C, strain SLT2, hits give low values 0.996 | S. cerevisiae deletion strains, locus YHR087W, strain rtc3, hits give low values 1.03 | S. cerevisiae deletion strains, locus YJL187C, strain SWE1, hits give low values 1.01 | S. cerevisiae deletion strains, locus YJR043C, strain POL32, hits give low values 0.973 | S. cerevisiae deletion strains, locus YJR075W, strain HOC1, hits give low values 0.999 | S. cerevisiae deletion strains, locus YKL190W, strain CNB1, hits give low values 0.984 | S. cerevisiae deletion strains, locus YLR039C, strain RIC1, hits give low values 0.948 | S. cerevisiae deletion strains, locus YLR058C, strain SHM2 (second series), hits give low values 1.02 | S. cerevisiae deletion strains, locus YLR085C, strain ARP6, hits give low values 1.02 | S. cerevisiae deletion strains, locus YLR262C, strain YPT6, hits give low values 1.02 | S. cerevisiae deletion strains, locus YML094W, strain GIM5, hits give low values 1.03 | S. cerevisiae deletion strains, locus YMR219W, strain ESC1, hits give low values 1 | S. cerevisiae deletion strains, locus YMR263W, strain SAP30, hits give low values 1.01 | S. cerevisiae deletion strains, locus YNL153C, strain GIM3, hits give low values 0.994 | S. cerevisiae deletion strains, locus YNL298W, strain CLA4 (second series), hits give low values 0.993 | S. cerevisiae deletion strains, locus YNL322C, strain KRE1, hits give low values 1 | S. cerevisiae deletion strains, locus YNR030W, strain Alg12, hits give low values 1 | [2] 1.02 | [3] 0.996 | S. cerevisiae deletion strains, locus YPR135W, strain CTF4, hits give low values 0.947 | S. cerevisiae strains, strain wild type, hits give low values 0.972

— PubChem BioAssay AID1159580 (chemical genetic matrix, 2015)
